This excerpt belongs to a sample that is enriched for hits.
NS1 function inh: blocks influenza NS1 protein function | AID 2326 | 270,000 tested, 0.4% active | Potency, µM (series often up to 46.1 µM), for the others: at the top dose activity, positive = more growth; note: potency is the fitted concentration of half-maximal effect; actives are rising curves; nearly all actives have a fitted effect of over 50% in size
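Read-out: OD600 growth recovery of NS1-expressing budding yeast. Cells grown overnight at 30C in -URA glucose medium, washed, resuspended and diluted 1:100 in 2% galactose assay medium, pH 6.0. Same strain lacking NS1 served as positive control.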
Cruzain noTriton: blocks cruzain activity in detergent-free assay. purified cruzain, Z-FR-AMC fluorescence, no detergent. P25779. AID 1476. Potency, µM, without a hit: max response, negative = inhibition, actives largely listed as inhibitors. 200,000 tested, 2.3% active; active = well fitted curve in the direction sought with a large enough effect; inconclusive = small, poorly fitted or top-dose-only effect, or another doubt; inactive = no such curve, though single readings can be large; an effect the other way counts as inactive or inconclusive;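 note: potency is the fitted concentration of half-maximal effect; plate controls were enzyme without inhibitor for no effect and buffer without enzyme for full effect; nearly all actives have a fitted effect of over 40% in size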
Target sequence (P25779 123-467 limits assumed): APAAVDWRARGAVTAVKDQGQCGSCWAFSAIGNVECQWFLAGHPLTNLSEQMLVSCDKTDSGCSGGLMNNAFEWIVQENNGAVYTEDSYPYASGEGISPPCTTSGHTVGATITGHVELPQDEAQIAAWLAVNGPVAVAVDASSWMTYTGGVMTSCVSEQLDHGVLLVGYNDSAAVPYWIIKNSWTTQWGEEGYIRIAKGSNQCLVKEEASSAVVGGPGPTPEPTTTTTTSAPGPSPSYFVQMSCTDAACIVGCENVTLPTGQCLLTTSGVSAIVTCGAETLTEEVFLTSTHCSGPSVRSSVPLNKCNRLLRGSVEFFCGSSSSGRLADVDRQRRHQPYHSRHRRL
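Purified cruzain at 1.5 nM, pre-incubated 15 min with compound at room temperature in 100 mM sodium acetate pH 5.5, 5 mM DTT, 0.00005% Triton X-100. Reaction started with 2 uM Z-FR-AMC; AMC fluorescence increase over 60 s gives rate.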
Cruzain Triton: cruzain (T. cruzi) inhibition with detergent | purified cruzain, Z-FR-AMC fluorescence, 0.01% Triton | Potency, µM, without a hit: max response, negative = inhibition, actives largely listed as inhibitors | 200,000 tested, 0.43% active | AID 1478; active = well fitted curve in the direction sought with a large enough effect; inconclusive = small, poorly fitted or top-dose-only effect, or another doubt; inactive = no such curve, though single readings can be large; an effect the other way counts as inactive or inconclusive;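 note: potency is the fitted concentration of half-maximal effect; plate controls were neutral wells for no effect and buffer without enzyme for full effect; nearly all actives have a fitted effect of over 40% in size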
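Read-out: AMC fluorescence (360 nm excitation, 450 nm emission), four reads over 2 min, first-to-third difference used. Conditions: cruzain 1.5 nM, Z-FR-AMC 2 uM, pH 5.5 acetate, 5 mM DTT, 0.01% Triton X-100.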
Flu NS1 inh: influenza NS1 function inhibition validation; shares compounds with NS1 function inh; influenza NS1 function cell assay, 15-point titration; activity change, negative = inhibition, % at 32.9 µM; 1,400 tested, under 10 active; AID 492980; note: 0% is about no effect
The depositor's hits bear a star; u = inconclusive; x = no result given. Unless noted, calls come from the whole dose curve.

SMILES	NS1 function inh	Cruzain noTriton	Cruzain Triton	Flu NS1 inh
CCN(CC)C(=O)c1sc2c(c1C)c(=O)n(-c1ccccc1)c(=O)n2Cc1c(C)cc(C)cc1C	x	5.2%	1.6%	x
O=C(c1cccc(F)c1)N1CCC2(CC1)CN(C(c1ccccc1)c1ccccc1)C2	x	-8.5%	0.4%	x
CCCCCCn1c(-c2ccco2)nc2oc3cc(OC)ccc3c(=O)c2c1=O	12.6µM*	-10.1%	-2.6%	-37.3
CCOC(=O)c1sc(Nc2nc3ccc(OC)cc3s2)cc1C	24.7%	u	-4.0%	x
O=C(OC1Cc2c(O)cc(O)cc2OC1c1cc(O)c(O)c(O)c1-c1c(C2Oc3cc(O)cc(O)c3CC2OC(=O)c2cc(O)c(O)c(O)c2)cc(O)c(O)c1O)c1cc(O)c(O)c(O)c1 (configuration not stated)	x	-10.8%	-17.8%	x
O=C(/C=C/c1ccc(Cl)c([N+](=O)[O-])c1)Nc1ccc(N2CCCC2)cc1	u	15.8µM*	-27.3%	18.1
C/C(=N\NC(=O)Cc1cc(=O)[nH][nH]1)c1cccc([N+](=O)[O-])c1	27.1%	2.6%	-2.8%	x
COc1ccc(C(=O)N2CCC(c3c[nH]c4ccccc34)(c3c[nH]c4ccccc34)CC2)cc1	x	-15.0%	-3.4%	x
Cn1c(=O)oc2cc(S(=O)(=O)N3CCCC(C(=O)NCc4ccc(F)cc4)C3)ccc21 (configuration not stated)	x	u	3.8%	x
COc1ccc(CNc2ccnc(-c3c(C)noc3C)n2)c(OC)c1	x	0.2%	4.3%	x
Nc1ccc(S(N)(=O)=O)cc1N	4.47µM*	x	x	18.9
COC(=O)N[C@@H](/C=C/c1ccccc1)C[N+](=O)[O-]	x	-4.8%	3.6%	x
C=CC(=O)CC	x	2.8%	2.4%	x
CCOc1ccc(NC(=S)N2CCc3cc(OC)c(OC)cc3C2COc2ccc3c(C)cc(=O)oc3c2)cc1 (configuration not stated)	11.2µM*	u	6.3%	11.3
CC1CCCCN1S(=O)(=O)c1ccc(C(=O)Nc2sc3c(c2C(N)=O)CC(C)(C)NC3(C)C)cc1 (configuration not stated)	x	9.7%	0.3%	x
Cc1ccc(S(=O)(=O)N(C)c2ccc(OCC(=O)Nc3nc4ccccc4s3)cc2)cc1	2.9%	u	-0.9%	x
CCCC[C@H]1C[C@@H]1[C@@H]1N(P(=O)(c2ccccc2)c2ccccc2)C[C@@](O)(c2ccccc2)CC12CC2	x	-13.1%	1.8%	x
COc1ccc2c(c1)nc(NCCO)n2C	3.55µM*	-5.4%	-5.0%	-1.8
COc1cc(C(=O)OCC(=O)Nc2cc(-c3cc(C)c(C)cc3C)nn2-c2ccccc2)cc(OC)c1OC	3.6%	9.3%	-5.5%	x
S=C(Nc1ccc(OCc2ccccc2)cc1)Nc1cccc(Cl)c1Cl	u	u	-4.8%	x
Cc1cc(=O)n(Cc2c(F)cccc2Cl)c2c1c(C)nn2C	x	u	-6.9%	x
COc1ccc(C(c2c(C)[nH]n(C(N)=S)c2=O)C(C#N)C#N)cc1 (configuration not stated)	13.6%	-17.0%	2.4%	x
CCNc1ncc2nc(-c3ccc(Cl)cc3)c(=O)n(-c3ccc(OC)cc3)c2n1	x	-7.8%	-3.8%	x
Oc1ccc2ccccc2c1-c1sc(Nc2ccccc2)n[n+]1-c1ccc(F)cc1	u	x	x	-26.2
COc1ccc(CN2C(=O)NC(=O)/C(=C/c3ccc(OC)c(OC)c3OC)C2=O)cc1	10µM*	x	x	35.0
SMILES	NS1 function inh	Cruzain noTriton	Cruzain Triton	Flu NS1 inh
COc1ccc(CN2C(=O)NC(=O)/C(=C/c3cc(OC)c(OC)c(OC)c3)C2=O)cc1	9.3%	x	x	x
COc1ccc(CNC(=O)c2cc3c(=O)[nH]c4ccccc4c3n2C)c(OC)c1	x	u	-1.8%	x
Cc1cc(NC(=O)c2ccccc2Cl)ccc1NC(=O)c1ccccc1Cl	-9.0%	x	x	x
CCc1nc2ccccc2c(=O)n1NC(=O)c1c(O)c2ccccc2[nH]c1=O	1.58µM*	u	1.7%	-19.5
CCOc1ccc(CCNC(=O)Cc2nn[nH]n2)cc1OCC	u	-0.6%	0.4%	9.0
COc1ccccc1NC(=O)c1cnc(Nc2ccccc2OC)c2ccccc12	4.8%	u	-10.4%	x
Cn1c(SCC(=O)NCc2cccs2)nnc1-c1cccs1	-16.0%	-2.3%	3.5%	x
O=C(N/N=C/CCc1ccccc1)c1ccc(CN2c3cccc4cccc(c34)S2(=O)=O)cc1	8.91µM*	u	-1.3%	25.0
Cc1ccccc1Nc1nnc(C)c(=O)n1N	1.78µM*	-2.2%	3.5%	2.4
O=C(CNC(=O)c1sc2ccccc2c1Cl)NCc1ccccc1	3.5%	x	x	x
NC(=O)c1cn(-c2ccccc2)nc1-c1cc2ccccc2oc1=O	1.1%	-0.8%	-3.2%	x
O=C(CCC(=O)N(CC(=O)NC1CCCCC1)Cc1ccc(F)cc1)Nc1nccs1	-3.5%	x	x	x
Clc1cccc(C(Cl)(Cl)Cl)n1	x	-3.0%	0.2%	x
COc1ccc(OC)c(NC(=O)c2cnc(N3CCCCC3)c3ccccc23)c1	x	-6.6%	-5.5%	x
NC(=O)c1ccsc1NC(=O)C1CCCN1S(=O)(=O)c1ccc(Cl)cc1 (configuration not stated)	8.91µM*	-0.8%	-2.8%	-24.1

Screens as filed in PubChem BioAssay.
